# Compound activity as filed in PubChem.
# KB-V1 cytotox = kills drug-selected multidrug resistant KB-V1 cells. KB-V1 MDR cells viability, CellTiter-Glo, 72 h. Potency, µM (highest dose often 46.1 µM), actives largely listed as cytotoxic. 400,000 tested, 3.4% active. AID 1347076; also: % is scaled to controls: 0 for no effect and ±100 for the full control effect; nearly all actives have a fitted effect of over 60% in size
#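 Following 72 h at 37 degrees C with compound, KB-V1 cell viability was read by CellTiter-Glo luminescence, medium being phenol-red-free DMEM plus 10% FBS; concentration-response parameters came from normalized, curve-fitted qHTS data.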
# KB-3-1 cytotox = kills parental KB-3-1 adenocarcinoma cells; KB-3-1 viability, CellTiter-Glo ATP luminescence, 72 h; Potency, µM (top dose mostly 46.1 µM), most hits filed as cytotoxic; 400,000 tested, 1.4% active; also: % is scaled to controls: 0 for no effect and ±100 for the full control effect; nearly all actives have a fitted effect of over 60% in size
#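 Cells are dispensed, compounds pinned in, plates held at 37 °C for 72 h, then CellTiter-Glo is added and luminescence read after 10 minutes. Cell line: parental KB-3-1 in phenol-red-free DMEM, 10% FBS.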
# SW480 rereplic = induces DNA re-replication in SW480 colon adenocarcinoma cells | SW480 DNA re-replication, Hoechst DNA content imaging, 48 h | Potency, µM (top dose mostly 46.1 µM), inactives show top-dose re-replication activation, usual class: activators | 340,000 tested, 1.8% active | AID 624297; also: % of control where 0% means no effect; nearly all actives have a fitted effect of over 55% in size
#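 DNA re-replication was detected as more nuclei of elevated Hoechst intensity after 48 hr exposure to compound (23 nL pinned per well of 250 cells).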
# HT1080 IDH1KD tx = HT-1080 IDH1 knockdown cell toxicity (counter line). HT-1080 IDH1 knockdown viability, ATP luminescence, 48 h. Potency, µM (titrated, usually from 46.1 µM), for the others: at the top dose activity, negative = toxicity, actives largely listed as cytotoxic. 360,000 tested, 2% active. AID 686971;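 also: 0% = DMSO wells and -100% = cell-free medium wells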
#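 Cytotoxicity counter-line: IDH1KD HT-1080, 48 h, CellTiter-Glo. Curves classed by r2, magnitude and activity.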
# HT1080NT lethal = kills 2HG-producing HT-1080-NT fibrosarcoma cells. 360,000 tested, 1.6% active. HT-1080-NT fibrosarcoma viability, CellTiter-Glo ATP luminescence, 48 h. Potency, µM (highest dose often 46.1 µM), without a hit: top-dose activity, negative = less viability, usual class: cytotoxic;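 also: NT is the 2HG producing partner of a matched IDH1 knockdown line; 0% = DMSO-treated cells and -100% = media-only wells without cells; nearly all actives have a fitted effect of over 55% in size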
#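 A 48-hour cytotoxicity screen used HT-1080-NT cells plated 2 hours before compound delivery. ATP-based CellTiter-Glo luminescence measured viability, normalized to DMSO and no-cell controls.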
# MCF10A rerep = induces DNA re-replication in MCF 10a normal breast cells; MCF 10A DNA re-replication, Hoechst nuclear intensity, 48 h; Potency, µM (highest dose often 46.1 µM), inactives show at the top dose activity, positive = re-replication, hits mostly activators; 350,000 tested, 2.9% active; AID 624296; also: % of control where 0% means no effect; nearly all actives have a fitted effect of over 50% in size
# Numbers without * were called inactive; i = inactive; ? = inconclusive; . = no result given; [ ] = another dose, or the depositor's remark. Most compounds without a hit are left out; they make up all but 7.9% or so of the library. Calls follow the shape of the dose curve; as a rule, active = well fitted curve in the direction sought with a large enough effect; inconclusive = small, poorly fitted or top-dose-only effect, or another doubt; inactive = no such curve, though single readings can be large; an effect the other way counts as inactive or inconclusive. Potency is read from the fitted curve at half-maximal effect.
SMILES,KB-V1 cytotox,KB-3-1 cytotox,SW480 rereplic,HT1080 IDH1KD tx,HT1080NT lethal,MCF10A rerep
Cc1nc(-c2ccccc2)sc1C(=O)/C=C/c1ccc(Cl)cc1,?,?,2%,11%,8%,4.1µM*
Cc1cccn2c(=O)c3cc(C(=O)NCc4ccccc4Cl)sc3nc12,i,i,.,.,.,.
CCOc1cc(/C=C/c2ccc3cccc([N+](=O)[O-])c3n2)ccc1O,21µM*,12µM*,.,-25%,-25%,?
Cc1ccc(C(=O)NC(=S)Nc2ccc(NC(=O)c3cccs3)cc2)cc1[N+](=O)[O-],i,i,-4%,21µM*,?,?
CCn1c(SCc2nc3ccccc3[nH]2)nnc1-c1ccc(OC)cc1,10µM*,i,-16%,-5%,-4%,3%
O=C(Nc1ccc(C(F)(F)F)cc1)C1CCCCN1S(=O)(=O)c1ccccc1 (stereo not given),?,?,6%,-2%,2%,?
O=C1CSC2(C(=O)N(Cc3cccc(F)c3)c3ccccc32)N1c1cccc(C(F)(F)F)c1 (stereo not given),13µM*,?,.,.,.,.
Cc1cc(C(=O)N/N=C/c2cc(Br)cc(Br)c2OC(=O)c2cccc(F)c2)n[nH]1,?,?,0.92µM*,-18%,-5%,15µM*
COc1ccc(/C=C2/S/C(=N/S(=O)(=O)Cc3ccccc3)NC2=O)cc1OC,i,i,-1%,-9%,1%,21%
CC(=O)c1cc(C#N)c(SCc2ccccc2C#N)nc1C,10µM*,16µM*,?,?,?,?
CCc1cccc(C)c1NC(=O)CSc1nnc(CCCOc2ccc(Cl)cc2Cl)n1C,4.6µM*,18µM*,-15%,?,-22%,25%
COc1cccc(S(=O)(=O)Nc2cccc(C(=O)N3CCCC3)c2)c1,i,i,-6%,1%,-10%,-18%
CCOc1ccc(CNC(=O)c2ccc(Sc3ccc(Cl)cc3)c(NC(C)=O)c2)cc1,8.2µM*,?,4%,?,-22%,?
COc1cc(/C=C/C(=O)OCC(=O)Nc2nnc(-c3ccccc3)o2)cc(OC)c1OC,12µM*,i,-4%,-7%,2%,?
Cc1ccccc1C(=O)NCC(=O)OC1CCCCC1=O (stereo not given),i,i,0%,-3%,-3%,9%
Cc1ccc(Cl)cc1N(Cc1ccc(C(=O)NCc2cccnc2)cc1)S(=O)(=O)c1ccccc1,15µM*,i,-10%,14%,20%,-4%
COc1ccc(S(=O)(=O)N2CCN(C(=O)c3c(C)nn(-c4ccccc4)c3C)CC2)cc1,13µM*,i,-2%,0%,-1%,5%
O=C(O)c1cccc(-n2c(/C=C/c3ccccc3)nc3ccccc3c2=O)c1,i,i,?,-3%,0%,15%
Cc1ccc(NC(=O)C(C)c2ccc(-c3ccccc3)c(F)c2)cc1 (stereo not given),i,?,-9%[9.22 µM],13µM*,16µM*,7%
CCc1ccc(-c2cc(C)no2)cc1S(=O)(=O)NCCN1CCC(C)CC1,i,?,1%,-23%,-28%,10%
CCOc1ccccc1N(CC(=O)NC(C)(C)C)C(=O)c1ccc(CN2CCOCC2)o1,15µM*,i,-3%,-2%,-1%,?
NC(Cc1ccc(C(F)(F)F)cc1)c1csc(Nc2ccc(C(=O)c3ccccc3)cc2)n1 (stereo not given),23µM*,?,.,?,?,.
COC(=O)CNC(=O)C1CCN(S(=O)(=O)c2cnc[nH]2)CC1,i,i,-8%,14%,19%,-3%
CCN1C(=O)c2cccc3c(S(=O)(=O)NCCCN4CCOCC4)ccc1c23,i,i,-13%,2%,9%,24%
NC(Cc1ccc(C(F)(F)F)cc1)c1csc(Nc2ccccn2)n1 (stereo not given),i,i,.,?,21µM*,.
SMILES,KB-V1 cytotox,KB-3-1 cytotox,SW480 rereplic,HT1080 IDH1KD tx,HT1080NT lethal,MCF10A rerep
CCOc1ccc(NC(=O)c2nc(S(=O)(=O)Cc3ccc(C)cc3)ncc2Cl)cc1,i,?,.,.,.,.
COc1cc(/C=N/NC(=S)Nc2cccc(Cl)c2C)ccc1OCC(=O)N1CC(C)OC(C)C1 (stereo not given),4.6µM*,i,3%,-16%,-1%,2%
O=C(Nc1nc2ccc(F)cc2s1)C1=NN(c2ccccc2)C(=O)CC1,i,?,-3%,0%,-2%,-2%
CS(=O)(=O)c1ccccc1C(=O)Nc1ccc(-c2nc3ccccc3[nH]2)cc1,i,i,6%,0%,3%,-4%
COc1ccccc1NC(=O)CSCc1nc2ccccc2[nH]1,21µM*,i,-55%,-1%,5%,0%
NC(=O)C1CCN(Cc2nc3cc(Cl)ccc3c(=O)[nH]2)CC1,i,?,0%,18µM*,21µM*,21µM*
CCOCCCNC(=O)C1CCC(CNS(=O)(=O)c2cccc3nsnc23)CC1 (stereo not given),21µM*,i,-8%,-10%,-2%,-1%
O=C(CCc1c[nH]c2ccccc12)N1CCN(c2ccc(O)cc2)CC1,?,i,?,13µM*,?,?
CCc1ccc2oc(C(=O)NCCc3ccc(OC)c(OC)c3)cc(=O)c2c1,5.2µM*,16µM*,.,.,.,.
Cc1ccccc1CNc1ncnc2c1ncn2C1OC(CO)C(O)C1O (stereo not given),.,.,-3%,.,.,13%
COc1ccc(C(=O)CN2CCN(c3ccc(Cl)cc3)CC2)cc1OC,i,i,19%,-3%,-1%,13%
O=C(NC1CCCC1)c1nc(-c2c(F)cccc2F)oc1-c1ccccc1,?,i,.,-23%,-8%,.
CCCNC(=O)C1(C)CCN(Cc2csc3ccccc23)C1 (stereo not given),i,i,.,-13%,-2%,.
CCOC(=O)Cn1c(S(=O)(=O)Cc2ccc(F)cc2)nc(-c2ccccc2)c1-c1ccccc1,i,i,-1%,6.3µM*,?,-3%
COc1ccc(C)cc1NC(=O)C(Cc1ccccc1)NS(=O)(=O)c1cccs1 (stereo not given),i,i,.,.,.,.
O=C(NC[C@@H](O)CO)c1c(I)c(C(=O)NC[C@@H](O)CO)c(I)c(N(CCO)C(=O)CO)c1I,.,.,-5%[20.6 µM],.,.,-2%[20.6 µM]
CCN1CCN(CCCNC(=O)c2cc3sccc3n2CC)CC1,i,i,?,-1%,0%,5%
COc1ccc(/C=N/NC(=O)c2sccc2C)c2ccccc12,i,i,?,-16%,-19%,12µM*
